Luc counter = counter-screen: inhibitors of Kinase-Glo firefly luciferase; 0.28% of 200,000 active; Q27757; Kinase-Glo luciferase, ATP luminescence, 8 min; Potency, µM (top dose mostly 38.3 µM), for the others: at the top dose activity change, negative = inhibition, hits mostly inhibitors; also: % is scaled to controls: 0 for no effect and ±100 for the full control effect; nearly all actives have a fitted effect of over 60% in size
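Luminescence was the read-out, taken after 8-minute incubation at ambient temperature. Luciferase turned over luciferin with 10 uM ATP in imidazole pH 7.2 buffer containing KCl, MgCl2, Tween 20 and BSA.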
SMN2 splice up = enhancers of SMN2 splice variant expression; 2.8% of 210,000 active; AID 1458; HEK293 SMN2-luciferase splicing reporter, luminescence, 30-36 h; Potency, µM (series often up to 46.1 µM), inactives show at the top dose activity change, positive = activation, most hits filed as activators; also: % of control where 0% means no effect; nearly all actives have a fitted effect of over 55% in size
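HEK293 cells carry an SMN2 minigene-luciferase reporter in which exon 7 inclusion puts luciferase in frame. Cells were seeded at 2000 cells/well, attached for 10-12 hours, then exposed to compounds for 30-36 hours at 37C before ONE-Glo luminescence.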
FLuc counter = firefly luciferase modulation, counter-screen for miR-21 project; purified FLuc, Km substrates, luminescence inhibition; Potency, µM (series often up to 57.5 µM), for the others: top-dose activity change, negative = inhibition, hits mostly inhibitors; 6.9% of 360,000 active;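 also: plate controls were vehicle for no effect and reference inhibitor for full effect; nearly all actives have a fitted effect of over 55% in size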
Target sequence (P08659 whole entry, looked up): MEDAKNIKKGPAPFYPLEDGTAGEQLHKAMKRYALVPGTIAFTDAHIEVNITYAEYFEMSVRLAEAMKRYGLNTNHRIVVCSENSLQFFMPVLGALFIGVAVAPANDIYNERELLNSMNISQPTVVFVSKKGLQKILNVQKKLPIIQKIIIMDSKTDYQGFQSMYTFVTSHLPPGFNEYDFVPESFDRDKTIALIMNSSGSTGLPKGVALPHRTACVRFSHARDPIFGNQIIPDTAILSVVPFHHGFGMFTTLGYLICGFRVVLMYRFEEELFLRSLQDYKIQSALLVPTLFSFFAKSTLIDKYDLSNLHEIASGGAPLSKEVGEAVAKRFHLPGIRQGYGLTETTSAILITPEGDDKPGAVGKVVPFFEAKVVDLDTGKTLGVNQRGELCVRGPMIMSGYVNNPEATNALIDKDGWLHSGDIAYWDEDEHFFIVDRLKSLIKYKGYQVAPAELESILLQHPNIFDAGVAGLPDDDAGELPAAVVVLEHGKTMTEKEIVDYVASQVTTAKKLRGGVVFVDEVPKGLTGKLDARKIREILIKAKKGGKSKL
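Biochemical qHTS of compounds, final roughly 60 µM downward over six points, against 10 nM purified firefly luciferase using Km concentrations of substrates (10 uM D-luciferin, 10 uM ATP) in Tris acetate pH 7.5 buffer; luminescence output.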
Rab9 prom act = Rab9 promoter activation | Huh7 Rab9 promoter-luciferase reporter, luminescence, 24 h | Potency, µM (titrated, usually from 9.22 µM), inactives show at the highest dose activation, negative = inhibition, most hits filed as activators | 2.8% of 320,000 active; also: % of control where 0% means no effect; nearly all actives have a fitted effect of over 60% in size
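Measured in stably transfected Huh7 cells bearing a Rab9 promoter–luciferase construct: 24 h compound treatment at 37 °C, followed by luminescence detection.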
NPC1 promoter act = activators of NPC1 promoter; Huh7 NPC1 promoter luciferase reporter, 24 h; Potency, µM (titrated, usually from 9.22 µM), for inactives: at the top dose activation, actives largely listed as activators; 2.4% of 320,000 active; AID 485313; also: % of control where 0% means no effect; nearly all actives have a fitted effect of over 60% in size
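Huh7 cells stably carrying NPC1 promoter–luciferase, plated in Opti-MEM with 10% FBS for 2 h, were exposed to compound in DMSO for 24 h at 37 °C; luciferase reagent was added for 10 min and luminescence read.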
An asterisk follows results filed as active; u = inconclusive; x = not tested or not shown; [ ] = remark or other dose. In the library only some 7.3% were active in any assay of this set; here they are far more common. Calls follow the shape of the dose curve; as a rule, active = well fitted curve in the direction sought with a large enough effect; inconclusive = small, poorly fitted or top-dose-only effect, or another doubt; inactive = no such curve, though single readings can be large; an effect the other way counts as inactive or inconclusive. Potency is read from the fitted curve at half-maximal effect.

SMILES	Luc counter	SMN2 splice up	FLuc counter	Rab9 prom act	NPC1 promoter act
Cc1cc(NC(=O)c2cnn(-c3ccccc3)c2-n2cccc2)ccc1Br	x	22%	-2%	x	x
Cc1ccc(-c2noc(CN(C(=O)COc3cc(C)cc(C)c3C)C(C)C)n2)cc1	x	-19%	-4%	x	x
Cc1nn(Cc2ccc(F)cc2)c(C)c1NC(=O)c1cc2ncc(Br)cn2n1	-1%	x	-1%	-11%	0%
Cc1ccc(N2CC(C(=O)NCc3nnnn3-c3ccc(C)c(C)c3)CC2=O)cc1C (configuration not stated)	x	x	6%	x	x
Cc1ccc(/C=N/NC(=O)c2ccoc2C)o1	u	u	u	u	29%
CC(/C=N/NC(=O)c1cccnc1)=C\c1ccco1	-7%	u	-2%[2.3 µM]	u	16%
Cc1ccc(C)c(OCCCCn2cnc3ccccc3c2=O)c1	x	x	-12%	-3%	-1%
CN(c1ccccc1)S(=O)(=O)c1nnc(NC(=O)c2cccs2)s1	x	x	1.1µM*	x	x
CCOc1ccccc1NC(=O)c1cc(=O)c2ccc(C)cc2o1	x	14%	6%	x	x
O=C(Nc1ccc(Cl)cc1Cl)c1ccc2c(=O)n3c(nc2c1)CCC3	x	x	11µM*	1.4µM*	1.8µM*
CCCc1ccc2oc(C(=O)N3CCC(N4CCCC(O)C4)CC3)c(C)c2c1 (configuration not stated)	x	x	-19%	2%	-1%
CC(=O)Nc1ccc(SC[C@H](CC(C)C)N2CCN(CC(C)C)CCC2=O)cc1	x	x	-1%	-4%	-2%
COc1ccc2nc(N(Cc3cccnc3)C(=O)C3CCCCC3)sc2c1	x	x	-13%	x	x
CCn1c(C)nc2cc(C(=O)OC(C(F)(F)C(F)F)C(F)(F)C(F)F)ccc21	-3%	-26%	3.8µM*	u	u
CCCCOC(=O)c1ccc(NC(=O)c2ccc3c(c2)CCCN3S(C)(=O)=O)cc1	x	8%	-13%	x	x
COc1ccc(OC)c(NC(=O)Nc2ccc3c(c2)OCO3)c1	x	x	27µM*	8%	4%
CSc1ccc(/C=N/NC(=O)C[n+]2ccccc2)cc1	x	x	-2%	-1%	2%
Cc1c(N=C=O)cccc1N=C=O	x	1%	x	x	x
Cc1ccc(C2=NC(=O)/C(=C/c3cc(O)c(O)c(Br)c3)S2)cc1	10µM*	-10%	8.5µM*	-11%	-8%
CSC1=N/C(=C\c2ccc(F)cc2)C(=O)S1	0%	-7%	-12%	0%	2%
Cc1ccc(NC(=O)N2CCc3cc(S(=O)(=O)N4CCC(C)CC4)ccc32)cc1F	x	4%	-4%	x	x
COc1ccc(CCC(=O)c2c(O)cc(O[C@@H]3O[C@H](CO)[C@@H](O)[C@H](O)[C@H]3O[C@@H]3O[C@@H](C)[C@H](O)[C@@H](O)[C@H]3O)cc2O)cc1O	x	9%	x	x	x
Cc1ccnc(N/N=C/c2ccco2)n1	-5%	u	17µM*	26%	u
COc1ccccc1NC(=O)CSc1oc(-c2ccc(F)cc2)nc1S(=O)(=O)c1ccc(Br)cc1	x	6%	2%	x	x
CCc1ccc(NC(=O)C(CC)n2c(=O)c(-c3ccccc3NC(C)=O)nc3ccccc32)cc1 (configuration not stated)	x	x	-6%	x	x
SMILES	Luc counter	SMN2 splice up	FLuc counter	Rab9 prom act	NPC1 promoter act
O=C(Nc1ccc(Br)cc1)Nc1ccccc1Cl	x	x	2.7µM*	u	2.2µM*
COc1cccc(/C=C2\Oc3cc(OCC(=O)N4CCC[C@H]4C(=O)O)ccc3C2=O)c1	x	x	2.7µM*	-3%	0%
COc1ccc2cc3cc(C(=O)N4CCCC(C)C4)oc3nc2c1 (configuration not stated)	x	x	5.4µM*	2µM*	2.5µM*
CC(C)c1ccc(NC(=O)c2cc3c(s2)-c2ccccc2SC3)cc1	x	-4%	-11%	x	x
Cc1cc(C2=NNC(=NC3CC3)SC2)c(C)n1-c1ccccc1	u	-101%	0.076µM*	-40%	-32%
CCC(C)/C(C)=N/NC(=O)c1ccc(CSc2nc3ccccc3s2)cc1 (configuration not stated)	3%	15%	u	21%	5%
NC(=O)c1ccccc1OCC(=O)Nc1ccc2c(c1)OCCO2	x	x	8.5µM*	3.2µM*	u
CC1CCN(C(=O)c2cc3ccccc3o2)CC1	-6%	u	19µM*	u	u
CCn1ccc(C(=O)Nc2cccc(Cl)c2)n1	-1%	13µM*	11µM*	1.4µM*	3.5µM*
O=C(Nc1ccon1)c1ccc(Cl)s1	0%	7%	-3%	0%	13%
Oc1nc(Nc2cccc(Cl)c2)sc1/C=C1\C=Nc2ccccc21	x	x	u	8%	8%
CC(C)n1cnc2cc(NCc3ccccn3)ccc21	-5%	18µM*	24µM*	u	1.8µM*
Cc1ccc(O)c(NC(=O)c2ccc3c(c2)C(=O)N(Cc2cccnc2)C3=O)c1	x	x	1.9µM*	-1%	1%
O=C(c1cccn1-c1nnc(N2CCCCC2)s1)N1CCN(c2ccc(Cl)cc2)CC1	x	x	-4%	x	x
Cc1ccc(NC(=O)c2cccc(C(=O)Nc3ccc(C)cc3C(=O)O)c2)c(C(=O)O)c1	x	x	27µM*	-4%[1.84 µM]	-1%
CCC(C)n1c(=N)c(C(=O)NC2CCCCC2)cc2c(=O)n3ccccc3nc21 (configuration not stated)	x	-15%	2%	x	x
O=C(COC(=O)c1cccc(O)c1)c1ccccc1	x	x	u	20%	0%
O=C1N/C(=C\c2ccccc2)c2ccccc21	-1%	u	u	-12%	-11%
Cc1csc(NC(=O)CSc2nnnn2C)n1	-2%	14µM*	u	u	25%
c1ccc2sc(-c3ccncc3)nc2c1	x	x	15µM*	2.8µM*	3.2µM*
CCOc1ccc(NC(=O)c2ccc3c(=O)n4nc(Nc5ccccc5C)sc4nc3c2)cc1	x	x	-2%	x	x
COCc1nnc(NC(=O)c2ccccc2[N+](=O)[O-])s1	-2%	-1%	-9%	-2%	-3%
O=C(/C(=C\c1ccccc1)c1nc2ccccc2[nH]1)c1ccc(Cl)cc1	1%	-84%	-3%	u	2.8µM*
Cc1csc(=O)n1CC(=O)OCc1cccc2ccccc12	1%	-1%	15µM*	25%	18%
Cc1cc(/C=C2\NC(=S)N(C)C2=O)ccc1N1CCCC1	0%	x	7.6µM*	3.5µM*	u
SMILES	Luc counter	SMN2 splice up	FLuc counter	Rab9 prom act	NPC1 promoter act
O=C(/C=C/c1ccc2ccccc2n1)c1cc(Br)ccc1O	x	x	8.5µM*	6%	0%
COc1cc(/C=C2\C(=O)NN(c3ccc(C)cc3)C2=O)cc([N+](=O)[O-])c1O	-5%	-8%	27µM*	-4%	0%
COc1cc(C2Nc3ccc4ncccc4c3C3=C2C(=O)CC(C)(C)C3)cc(OC)c1O (configuration not stated)	-5%	28µM*	-2%	-11%	-1%
OC(COCC1COc2ccccc2O1)CN1CCN(c2ccccc2F)CC1 (configuration not stated)	4%	-17%	-1%	0%	-5%
CCOC(=O)Cn1c(=O)n(-c2ccccc2OC)c2nc(-c3ccc(C(C)C)cc3)nc(C(N)=O)c21	x	x	-3%	x	x
COc1ccc(-n2nc(C(=O)N3CCN(c4cccc(C)c4)C(C)C3)c3c4ccccc4n(C)c3c2=O)cc1Cl (configuration not stated)	x	0%	-2%	x	x
COc1cc2ccccc2cc1C(=O)Nc1ccc(Cl)cn1	x	x	u	1.4µM*	2µM*
CCSc1nsc(NC(=O)Nc2ccccc2F)n1	x	x	11µM*	1.6µM*	2.8µM*
CCc1ccc(NC(=O)C(=S)NC2CCCCC2)cc1	x	x	3µM*	0.63µM*	0.79µM*

High-throughput results: PubChem, National Center for Advancing Translational Sciences (NCATS)
